Inconclusive results are not listed. Active and inactive are the calls of the source. Unless noted, calls come from the whole dose curve.
Experiments:
[1] = Nuclear factor erythroid 2-related factor 2/antioxidant responsive element (Nrf2/ARE) small molecule agonists: qHTS cell viability counter screen in human keratinocytes (AID 1919968; active = well fitted curve in the direction sought with a large enough effect in the repeat runs; an effect the other way counts as inactive or inconclusive; note: nearly all actives have a fitted effect of over 55% in size; note: potency is the fitted concentration of half-maximal effect)
Outline: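 KeratinoSens cells (HaCaT keratinocytes stably carrying an ARE-luciferase reporter) were seeded at 1,500 cells/well and rested 5 h at 37 C/5% CO2. They were then exposed to compounds in DMSO for 23 h. Viability was read by CellTiter-Fluor fluorescence after 1 h.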

[2] = Nuclear factor erythroid 2-related factor 2/antioxidant responsive element (Nrf2/ARE) small molecule agonists: luciferase reporter gene qHTS assay in human keratinocytes (AID 1919969); note: nearly all actives have a fitted effect of over 35% in size
[3] = target: Gonadotropin-releasing hormone receptor (Homo sapiens) (UniProt P30968); assay: Human gonadotropin-releasing hormone receptor (GnRHR) small molecule agonists, calcium flux assay in GnRHR-HEK293 cells (AID 1920063); note: nearly all actives have a fitted effect of over 35% in size; note: potency is the fitted concentration of half-maximal effect
Chain of Gonadotropin-releasing hormone receptor (Homo sapiens) (P30968 whole entry, looked up): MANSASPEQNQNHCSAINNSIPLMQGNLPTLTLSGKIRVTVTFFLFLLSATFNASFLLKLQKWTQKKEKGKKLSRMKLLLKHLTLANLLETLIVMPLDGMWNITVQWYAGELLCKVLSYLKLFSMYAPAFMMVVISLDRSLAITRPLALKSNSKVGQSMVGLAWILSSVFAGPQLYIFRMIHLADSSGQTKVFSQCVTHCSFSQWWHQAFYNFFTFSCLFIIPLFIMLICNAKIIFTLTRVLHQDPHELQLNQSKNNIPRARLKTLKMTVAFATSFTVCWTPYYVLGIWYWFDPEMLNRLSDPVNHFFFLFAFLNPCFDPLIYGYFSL
Outline: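 HEK293 cells stably expressing human GnRHR were plated 18 h at 37 °C, loaded with calcium dye 1 h at 37 °C, then given compound in agonist mode; fluorescence (Ex/Em 480/540) read kinetically for 3 min at 1 s intervals.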

[4] = target: KiSS-1 receptor (Homo sapiens) (UniProt Q969F8); assay: Human kisspeptin (KISS1R) small molecule agonists, calcium flux assay in KISS1R-HEK293 cells (AID 1920064; active = well fitted curve in the direction sought with a large enough effect in the repeat runs; an effect the other way counts as inactive or inconclusive)
Chain of KiSS-1 receptor (Homo sapiens) (Q969F8 whole entry, looked up): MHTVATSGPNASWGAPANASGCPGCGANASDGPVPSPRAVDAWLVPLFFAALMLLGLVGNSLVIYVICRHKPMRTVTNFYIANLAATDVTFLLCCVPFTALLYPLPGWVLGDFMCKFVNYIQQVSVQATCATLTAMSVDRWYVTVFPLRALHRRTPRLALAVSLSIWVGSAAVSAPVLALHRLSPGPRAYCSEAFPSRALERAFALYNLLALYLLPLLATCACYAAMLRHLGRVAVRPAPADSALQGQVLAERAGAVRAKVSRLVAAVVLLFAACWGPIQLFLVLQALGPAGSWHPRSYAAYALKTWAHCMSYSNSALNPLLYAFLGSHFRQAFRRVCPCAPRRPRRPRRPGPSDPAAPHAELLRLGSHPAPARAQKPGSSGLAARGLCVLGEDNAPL
Outline: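 HEK293 cells stably expressing human KISS1R were plated 18 h at 37 °C, loaded with calcium dye for 1 h at 37 °C, then given compound by pin tool. Fluorescence (Ex/Em 480/540) was read kinetically for 3 min.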

[5] = p53 small molecule agonists, cell-based qHTS assay with human liver microsomes (AID 1963577);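 note: p53 response element beta-lactamase reporter cells with liver microsomes plus NADPH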
Outline: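 Steps: plate p53RE-bla cells, incubate 5 h at 37 C; add compound in DMSO; add microsomes (0.5 mg/mL final) and NADPH (0.5 mg/mL final); incubate 16 h at 37 C; add LiveBLAzer, 2 h RT; read fluorescence.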

[6] = p53 small molecule agonists, cell-based qHTS assay with rat liver microsomes (AID 1963578)
Outline: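 Metabolic activation is supplied by rat liver microsomes with NADPH (each 0.5 mg/mL final). p53RE-bla cells incubate with compound 16 h at 37 C; reporter activity is measured by LiveBLAzer fluorescence.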

[7] = p53 small molecule agonists, cell-based qHTS assay with human liver microsomes: qHTS cell viability counter screen (AID 1963579); note: nearly all actives have a fitted effect of over 45% in size
Outline: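 After the 460/530 nm beta-lactamase read, CellTiter-Glo was added to the same wells and luminescence measured after 30 min at room temperature, giving viability of p53RE-bla cells treated 16 h with compounds plus microsomes and NADPH.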

[8] = p53 small molecule agonists, cell-based qHTS assay with rat liver microsomes: qHTS cell viability counter screen (AID 1963580); note: nearly all actives have a fitted effect of over 45% in size; note: potency is the fitted concentration of half-maximal effect
Outline: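 p53RE-bla HCT-116 cells were exposed 16 h at 37 C to compounds with rat liver microsomes (0.5 mg/mL) and NADPH (0.5 mg/mL). Viability was measured in the same wells as ATP content by CellTiter-Glo luminescence.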

[9] = target: 5-hydroxytryptamine receptor 2A (Homo sapiens) (UniProt P28223); assay: 5-hydroxytryptamine receptor 2A (HTR2A) small molecule antagonists, cell-based qHTS assay (AID 1963586); note: nearly all actives have a fitted effect of over 45% in size; note: potency is the fitted concentration of half-maximal effect
Chain of 5-hydroxytryptamine receptor 2A (Homo sapiens) (P28223 whole entry, looked up): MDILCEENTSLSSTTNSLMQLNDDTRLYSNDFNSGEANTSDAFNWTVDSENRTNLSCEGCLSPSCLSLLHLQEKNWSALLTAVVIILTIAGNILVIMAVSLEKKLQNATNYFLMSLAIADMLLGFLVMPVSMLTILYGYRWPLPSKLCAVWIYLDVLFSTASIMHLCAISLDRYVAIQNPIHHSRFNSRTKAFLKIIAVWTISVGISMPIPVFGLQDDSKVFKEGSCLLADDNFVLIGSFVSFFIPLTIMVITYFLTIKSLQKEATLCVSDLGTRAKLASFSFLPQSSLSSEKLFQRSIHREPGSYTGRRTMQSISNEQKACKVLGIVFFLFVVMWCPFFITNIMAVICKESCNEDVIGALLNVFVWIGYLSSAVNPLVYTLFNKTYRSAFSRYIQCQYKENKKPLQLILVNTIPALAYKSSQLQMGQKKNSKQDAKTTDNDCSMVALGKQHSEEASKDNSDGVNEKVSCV
Outline: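 Antagonist-mode intracellular calcium assay: DOI (4 nM) added after 5 min compound pre-incubation at room temperature to dye-loaded HTR2A-CHO cells. Fluorescence followed for 3 min, sampled every second.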

[10] = target: 5-hydroxytryptamine receptor 2A (Homo sapiens) (UniProt P28223); assay: 5-hydroxytryptamine receptor 2A (HTR2A) small molecule agonists, cell-based qHTS assay (AID 1963587); note: nearly all actives have a fitted effect of over 30% in size
Outline: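 CHO cells stably expressing human HTR2A, plated 18 h, loaded with calcium dye 1 h at 37 C. Agonist mode: compounds added and intracellular calcium fluorescence recorded kinetically for 2 min at 1 sec intervals.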

[11] = target: Muscarinic acetylcholine receptor M1 (Homo sapiens) (UniProt P11229); assay: Cholinergic receptor muscarinic 1 (CHRM1) small molecule antagonists, cell-based qHTS assay (AID 1963588); note: nearly all actives have a fitted effect of over 40% in size; note: potency is the fitted concentration of half-maximal effect
Chain of Muscarinic acetylcholine receptor M1 (Homo sapiens) (P11229 whole entry, looked up): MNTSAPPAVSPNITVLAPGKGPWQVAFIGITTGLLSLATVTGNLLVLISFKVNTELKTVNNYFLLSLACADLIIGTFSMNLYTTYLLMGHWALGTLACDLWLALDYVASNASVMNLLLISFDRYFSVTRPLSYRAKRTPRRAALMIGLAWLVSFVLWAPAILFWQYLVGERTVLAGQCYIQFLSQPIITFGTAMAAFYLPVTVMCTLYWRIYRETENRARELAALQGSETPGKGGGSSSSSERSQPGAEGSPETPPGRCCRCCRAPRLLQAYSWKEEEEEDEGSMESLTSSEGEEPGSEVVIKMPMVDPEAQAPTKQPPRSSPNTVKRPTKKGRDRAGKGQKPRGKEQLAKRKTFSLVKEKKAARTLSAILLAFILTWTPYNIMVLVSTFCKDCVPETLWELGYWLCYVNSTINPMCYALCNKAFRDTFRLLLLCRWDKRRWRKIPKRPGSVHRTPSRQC
Outline: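 CHRM1-CHO calcium-flux assay, antagonist mode. Cells were seeded 18 h, dye-loaded 1 h at 37 C and given compound for 5 min at RT, then acetylcholine was added at 50nM. FDSS fluorescence was read 3 min; 15 concentrations, three runs.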

[12] = target: Muscarinic acetylcholine receptor M1 (Homo sapiens) (UniProt P11229); assay: Cholinergic receptor muscarinic 1 (CHRM1) small molecule agonists, cell-based qHTS assay (AID 1963589); note: nearly all actives have a fitted effect of over 35% in size; note: potency is the fitted concentration of half-maximal effect
Outline: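 CHO cells stably expressing human CHRM1, seeded 18 h at 37 C/5% CO2, dye-loaded 1 h at 37 C, then given compound in agonist mode; intracellular calcium fluorescence read kinetically at 1 s intervals. Fifteen concentrations, three independent runs.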

[13] = cAMP Responsive Elements (CRE) small molecule agonists, cell-based qHTS assay (AID 1963590)
Outline: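 CRE-bla HEK 293T cells in DMEM with 10% dialyzed FBS, NEAA, pyruvate and 25 mM HEPES were plated 18 h at 37 C/5% CO2, then exposed to compounds in DMSO for 3 h before LiveBLAzer B/G FRET substrate addition.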

[14] = cAMP Responsive Elements (CRE) small molecule antagonists, cell-based qHTS assay (AID 1963591; active = well fitted inhibition curve with a large enough effect in the signal ratio in the repeat runs, not every such curve was filed as active; the % refers to the signal ratio)
Outline: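 CRE-bla HEK293T cells were plated 18 h at 37 °C/5% CO2, pinned with compound in DMSO, then stimulated with NKH477 at 0.25 uM final for 3 h. LiveBLAzer B/G FRET substrate was added and plates incubated 2 h at room temperature.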

[15] = target: Beta-2 adrenergic receptor (Homo sapiens) (UniProt P07550); assay: Adrenergic beta2 receptor (ADRB2) small molecule antagonists, cell-based qHTS assay (AID 1963592); note: series mostly up to about 92 µM; nearly all actives have a fitted effect of over 50% in size
Chain of Beta-2 adrenergic receptor (Homo sapiens) (P07550 whole entry, looked up): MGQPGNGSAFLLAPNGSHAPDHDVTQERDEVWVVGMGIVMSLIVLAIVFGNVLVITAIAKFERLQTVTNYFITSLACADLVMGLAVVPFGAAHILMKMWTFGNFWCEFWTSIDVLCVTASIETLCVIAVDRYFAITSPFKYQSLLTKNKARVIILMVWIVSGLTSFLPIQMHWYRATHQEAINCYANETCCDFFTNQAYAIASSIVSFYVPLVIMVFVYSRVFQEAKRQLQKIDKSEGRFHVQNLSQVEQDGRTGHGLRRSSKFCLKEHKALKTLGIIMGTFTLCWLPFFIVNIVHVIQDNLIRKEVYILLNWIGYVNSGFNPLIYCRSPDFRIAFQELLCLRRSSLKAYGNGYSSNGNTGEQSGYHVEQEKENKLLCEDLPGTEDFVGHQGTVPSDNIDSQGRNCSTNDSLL
Outline: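 Cells (CHO, stable ADRB2 overexpression) incubated 18-20hr at 37C; compounds added from DMSO; agonist mix (1nM isoproterenol, 100uM IBMX, 25uM Ro-20-1724) added; 0.5hr RT; d2-cAMP and anti-cAMP-cryptate added; 1hr RT; 665/615 nm read.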

[16] = target: D(2) dopamine receptor (Homo sapiens) (UniProt P14416); assay: Dopamine D2 receptor (DRD2) small molecule agonists, cell-based qHTS assay (AID 1963594); note: nearly all actives have a fitted effect of over 35% in size
Chain of D(2) dopamine receptor (Homo sapiens) (P14416 whole entry, looked up): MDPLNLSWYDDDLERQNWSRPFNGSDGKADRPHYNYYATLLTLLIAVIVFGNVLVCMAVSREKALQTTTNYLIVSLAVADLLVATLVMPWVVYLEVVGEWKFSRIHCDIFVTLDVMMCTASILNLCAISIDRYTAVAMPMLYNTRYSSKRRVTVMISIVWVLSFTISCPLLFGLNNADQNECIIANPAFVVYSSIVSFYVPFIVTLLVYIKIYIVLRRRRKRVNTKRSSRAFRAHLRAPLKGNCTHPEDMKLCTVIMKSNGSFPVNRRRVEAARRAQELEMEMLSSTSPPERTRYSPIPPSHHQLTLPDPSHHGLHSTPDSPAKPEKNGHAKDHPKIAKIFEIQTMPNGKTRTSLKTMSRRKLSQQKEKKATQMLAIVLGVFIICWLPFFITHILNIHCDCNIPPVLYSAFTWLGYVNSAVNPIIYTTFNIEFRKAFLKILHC
Outline: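 HEK293 cells stably expressing human DRD2, pre-treated with PDE inhibitor Ro20-1724 (0.1 mM final) and compound 10 min at room temperature, then stimulated with NKH477 (200nM […]) for 30 min. cAMP read by HTRF (665/620 nm).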

[17] = target: D(2) dopamine receptor (Homo sapiens) (UniProt P14416); assay: Dopamine D2 receptor (DRD2) small molecule antagonists, cell-based qHTS assay (AID 1963595; active = well fitted inhibition curve with a large enough effect in the signal ratio in the repeat runs, with a control signal flat; the % refers to the signal ratio)
Outline: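 Cells were plated and grown for 24 h at 37 °C. Ro20-1724 (0.1 mM final) went in first, then compound for 10 min. NKH477 (200 nM) with quinpirole (12 nM) followed for 30 min at RT, then HTRF detection reagents for 1 h.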

[18] = p53 small molecule agonists, cell-based qHTS assay: qHTS cell viability counter screen (AID 1963581); note: nearly all actives have a fitted effect of over 45% in size
Outline: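 p53RE-bla HCT-116 cells were exposed to compounds for 16 h at 37 C; after the beta-lactamase FRET read in the same wells, CellTiter-Glo was added and luminescence (intracellular ATP) read after 30 min at room temperature.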

[19] = p53 small molecule agonists, cell-based qHTS assay (AID 1963582; active = well fitted activation curve with a large enough effect in the signal ratio in the repeat runs, not every such curve was filed as active; the % refers to the signal ratio)
Outline: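 p53RE-bla beta-lactamase reporter cells rested 5 h at 37 C/5% CO2, then received compounds in DMSO by pin transfer and were incubated 16 h at 37 C. LiveBLAzer B/G FRET substrate was loaded for 2 h at room temperature before fluorescence reading.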
% is set by controls: 0 for no effect and ±100 for the full control effect.

COC(=O)C(C)(C)C
inactive: Potency [1] | Potency [2] | Potency [3] | outcome [4] | Potency [5] | Potency [6] | Potency [7] | Potency [8] | Potency [9] | Potency [10] | Potency [11] | Potency [12] | Potency [13] | Potency [14] | Potency [15] | Potency [16] | Potency [17]

CCCCCCCCCCCCCCC1CO1 (stereo not drawn)
inactive: Potency [1] | Potency [2] | Potency [3] | outcome [4] | Potency [5] | Potency [6] | Potency [8] | Potency [18] | Potency [10] | Potency [11] | Potency [12] | Potency [13] | Potency [14] | Potency [15] | Potency [16] | Potency [17]

Cc1cc(C)c(NC(=O)CN(CC(=O)O)CC(=O)O)c(C)c1Br
inactive: Potency [1] | Potency [2] | Potency [3] | outcome [4] | Potency [5] | Potency [6] | Potency [7] | Potency [18] | Potency [19] | Potency [9] | Potency [10] | Potency [11] | Potency [12] | Potency [14] | Potency [17]

O=c1[nH]ncc2ccccc12
inactive: Potency [1] | Potency [2] | Potency [3] | outcome [4] | Potency [5] | Potency [6] | Potency [7] | Potency [8] | Potency [18] | Potency [9] | Potency [10] | Potency [11] | Potency [12] | Potency [13] | Potency [14] | Potency [15] | Potency [16] | Potency [17]

C=CC(=O)OCC[N+](C)(C)C
inactive: Potency [1] | Potency [2] | outcome [4] | Potency [5] | Potency [6] | Potency [7] | Potency [8] | Potency [18] | Potency [9] | Potency [10] | Potency [15] | Potency [16] | Potency [17]
active: Potency [3] 438 nM | Potency [12] 43.8 nM

CN1CCN(N)CC1
inactive: Potency [1] | Potency [2] | Potency [3] | outcome [4] | Potency [5] | Potency [6] | Potency [7] | Potency [8] | Potency [19] | Potency [10] | Potency [12] | Potency [13] | Potency [14] | Potency [15] | Potency [17]

Nc1c(N=Nc2ccc(-c3ccc(N=Nc4cc(S(=O)(=O)O)c5ccccc5c4N)cc3)cc2)cc(S(=O)(=O)O)c2ccccc12
active: Potency [1] 30.6 µM
inactive: Potency [2] | Potency [3] | outcome [4] | Potency [5] | Potency [6] | Potency [7] | Potency [8] | Potency [9] | Potency [12] | Potency [13] | Potency [14]

CN(C)CCOC1=Cc2ccccc2Sc2ccc(Cl)cc21
inactive: Potency [1] | Potency [2] | Potency [3] | outcome [4] | Potency [5] | Potency [6] | Potency [8] | Potency [10] | Potency [11] | Potency [13] | Potency [14] | Potency [15] | Potency [16]

COc1ncnc(NS(=O)(=O)c2ccc(N)cc2)c1OC
inactive: Potency [1] | Potency [2] | Potency [3] | outcome [4] | Potency [5] | Potency [6] | Potency [7] | Potency [8] | Potency [18] | Potency [19] | Potency [13] | Potency [14] | Potency [15] | Potency [16] | Potency [17]

CCCCCCCCCCCCCCCCCC#N
inactive: Potency [1] | Potency [2] | Potency [3] | outcome [4] | Potency [5] | Potency [6] | Potency [7] | Potency [19] | Potency [9] | Potency [10] | Potency [11] | Potency [12] | Potency [13] | Potency [14] | Potency [15] | Potency [17]
active: Potency [8] 1.65 µM

C[C@@H]1CN(c2c(F)c(N)c3c(=O)c(C(=O)O)cn(C4CC4)c3c2F)C[C@H](C)N1
inactive: activity change, negative = cytotoxicity [1] 1.83% [at 19 µM] | activity, positive = activation [2] -7.44% [at 19 µM] | activity change [3] 0.726% [at 11.8 µM, hits give high values] | activation [4] -1.07% [at 15.8 µM] | activation [5] -0.339% [at 13.5 µM] | activation [6] 0.693% [at 13.6 µM] | activity change, negative = cytotoxicity [8] 3.67% [at 13.5 µM] | activity change, negative = cytotoxicity [18] 5.52% [at 13.5 µM] | activation [19] -0.164% [at 13.5 µM] | activation [13] -1.16% [at 19 µM] | activity change, negative = inhibition [14] -4.06% [at 18.9 µM] | activity change, negative = inhibition [15] 8.12% [at 19 µM] | activation [16] -2.73% [at 19 µM] | activity change, negative = inhibition [17] 0.614% [at 18.9 µM]

O=C1OCc2ccccc21
inactive: Potency [1] | Potency [2] | Potency [3] | outcome [4] | Potency [5] | Potency [6] | Potency [7] | Potency [18] | Potency [19] | Potency [11] | Potency [12] | Potency [13] | Potency [14] | Potency [15] | Potency [16] | Potency [17]

Cc1cccc2nccnc12
inactive: Potency [1] | Potency [2] | Potency [3] | outcome [4] | Potency [5] | Potency [6] | Potency [7] | Potency [8] | Potency [19] | Potency [9] | Potency [10] | Potency [11] | Potency [12] | Potency [13] | Potency [14] | Potency [15] | Potency [16] | Potency [17]

Cc1ccsc1/C=C/C1=NCCCN1C
inactive: Potency [1] | Potency [2] | Potency [3] | outcome [4] | Potency [5] | Potency [7] | Potency [8] | Potency [18] | Potency [19] | Potency [9] | Potency [10] | Potency [12] | Potency [14] | Potency [15] | Potency [16] | Potency [17]
active: Potency [11] 0.0033 µM

CCCCNc1c(C(=O)OCC)c(C)nc2c1cnn2CC
inactive: Potency [1] | Potency [2] | Potency [3] | outcome [4] | Potency [5] | Potency [6] | Potency [7] | Potency [8] | Potency [19] | Potency [9] | Potency [10] | Potency [11] | Potency [16] | Potency [17]

CN(C)CCN(Cc1ccc(Cl)cc1)c1ccccn1
inactive: Potency [1] | Potency [2] | Potency [3] | outcome [4] | Potency [5] | Potency [6] | Potency [8] | Potency [18] | Potency [19] | Potency [10] | Potency [13] | Potency [14] | Potency [16] | Potency [17]
active: Potency [9] 8.18 µM | Potency [11] 7.29 µM

— PubChem BioAssay (Tox21)
